# Measured values: the supplement of paper PMC10849652
# The full data set covers some 7,900 targets. This sample favours those with a hit. About 0.6% of all pairs of compound and target were hits.
# Compound: C1CN(CCC1(CC2=CC=C(C=C2)Cl)N)C3=NC=NC4=C3C=CN4
# Experiment: log2 fold change, soluble protein after heating vs DMSO (PISA); higher = thermal stabilisation; K562 cells, 10 uM, 30 min; active = over 0.2 and 3.5 SD of the protein, either way, in both replicates (recomputed)
# Method in brief: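 K562 cells at 2×10^6 cells/mL were treated with 10 μM compound for 30 min. Aliquots were heated for 3 min across 48°C-58°C, pooled, and extracted in PBS with 0.5% NP-40 at 4°C; soluble protein was the supernatant after 21,000xg for 90 min. Soluble protein was quantified by TMTpro 16plex LC-MS/MS with channel sums equalised, and reported as log2 fold change in thermal stability against DMSO controls, with values from duplicates.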
# UniProt P43361, sequence (P43361 whole entry, looked up): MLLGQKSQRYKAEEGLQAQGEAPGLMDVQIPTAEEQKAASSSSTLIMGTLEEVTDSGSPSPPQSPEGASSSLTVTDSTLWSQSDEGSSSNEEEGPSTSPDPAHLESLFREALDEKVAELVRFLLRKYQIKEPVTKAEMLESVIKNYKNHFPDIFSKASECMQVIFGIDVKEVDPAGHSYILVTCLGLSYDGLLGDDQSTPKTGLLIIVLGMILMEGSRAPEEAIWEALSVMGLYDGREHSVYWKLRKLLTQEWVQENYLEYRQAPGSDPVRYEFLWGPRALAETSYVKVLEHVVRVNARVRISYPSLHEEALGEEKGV
# UniProt Q9P244, sequence (Q9P244 whole entry, looked up): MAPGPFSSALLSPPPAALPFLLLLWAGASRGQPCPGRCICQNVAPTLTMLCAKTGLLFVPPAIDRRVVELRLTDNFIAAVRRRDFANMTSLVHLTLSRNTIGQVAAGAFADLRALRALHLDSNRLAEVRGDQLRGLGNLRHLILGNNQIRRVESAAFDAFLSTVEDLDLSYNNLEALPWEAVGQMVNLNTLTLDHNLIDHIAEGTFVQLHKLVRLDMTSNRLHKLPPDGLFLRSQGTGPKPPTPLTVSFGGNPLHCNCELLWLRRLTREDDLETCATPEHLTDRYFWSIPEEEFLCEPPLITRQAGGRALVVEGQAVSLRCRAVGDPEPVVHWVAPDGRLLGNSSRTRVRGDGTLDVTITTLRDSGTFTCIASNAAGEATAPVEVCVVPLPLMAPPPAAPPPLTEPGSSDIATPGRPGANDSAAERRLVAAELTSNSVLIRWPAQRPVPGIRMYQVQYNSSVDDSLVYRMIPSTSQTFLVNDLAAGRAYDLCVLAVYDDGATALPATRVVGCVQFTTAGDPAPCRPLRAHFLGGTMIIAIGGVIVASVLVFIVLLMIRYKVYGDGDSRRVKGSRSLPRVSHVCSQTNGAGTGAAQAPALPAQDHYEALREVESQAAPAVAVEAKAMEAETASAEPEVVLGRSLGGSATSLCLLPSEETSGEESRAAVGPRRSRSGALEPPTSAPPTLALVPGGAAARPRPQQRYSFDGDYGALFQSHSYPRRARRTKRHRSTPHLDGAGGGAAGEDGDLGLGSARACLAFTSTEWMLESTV
# UniProt Q8WYH8, sequence (Q8WYH8 whole entry, looked up): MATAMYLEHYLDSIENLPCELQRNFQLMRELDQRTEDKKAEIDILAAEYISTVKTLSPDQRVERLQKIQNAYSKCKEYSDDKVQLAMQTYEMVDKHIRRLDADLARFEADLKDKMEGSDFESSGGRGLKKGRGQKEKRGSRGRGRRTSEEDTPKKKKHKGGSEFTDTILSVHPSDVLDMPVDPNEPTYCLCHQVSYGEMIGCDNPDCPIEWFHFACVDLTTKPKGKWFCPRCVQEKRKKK
# UniProt P02545, sequence (P02545 whole entry, looked up): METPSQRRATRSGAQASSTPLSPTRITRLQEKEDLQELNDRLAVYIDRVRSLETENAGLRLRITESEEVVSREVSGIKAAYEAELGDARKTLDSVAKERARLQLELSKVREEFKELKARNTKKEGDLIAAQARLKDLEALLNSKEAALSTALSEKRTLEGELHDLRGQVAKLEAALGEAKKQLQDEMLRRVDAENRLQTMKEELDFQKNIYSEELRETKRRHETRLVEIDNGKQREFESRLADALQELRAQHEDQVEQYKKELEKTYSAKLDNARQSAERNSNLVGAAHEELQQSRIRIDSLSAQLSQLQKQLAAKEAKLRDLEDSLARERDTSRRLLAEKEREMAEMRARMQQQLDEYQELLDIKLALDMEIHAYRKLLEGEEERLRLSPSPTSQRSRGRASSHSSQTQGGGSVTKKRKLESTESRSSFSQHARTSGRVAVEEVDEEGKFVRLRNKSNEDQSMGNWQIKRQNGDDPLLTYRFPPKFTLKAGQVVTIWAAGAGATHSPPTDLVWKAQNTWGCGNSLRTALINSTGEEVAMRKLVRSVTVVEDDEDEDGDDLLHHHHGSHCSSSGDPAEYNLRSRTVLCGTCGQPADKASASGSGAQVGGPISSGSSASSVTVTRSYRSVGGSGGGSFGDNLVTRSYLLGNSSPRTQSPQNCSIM
# UniProt Q86X29, sequence (Q86X29 whole entry, looked up): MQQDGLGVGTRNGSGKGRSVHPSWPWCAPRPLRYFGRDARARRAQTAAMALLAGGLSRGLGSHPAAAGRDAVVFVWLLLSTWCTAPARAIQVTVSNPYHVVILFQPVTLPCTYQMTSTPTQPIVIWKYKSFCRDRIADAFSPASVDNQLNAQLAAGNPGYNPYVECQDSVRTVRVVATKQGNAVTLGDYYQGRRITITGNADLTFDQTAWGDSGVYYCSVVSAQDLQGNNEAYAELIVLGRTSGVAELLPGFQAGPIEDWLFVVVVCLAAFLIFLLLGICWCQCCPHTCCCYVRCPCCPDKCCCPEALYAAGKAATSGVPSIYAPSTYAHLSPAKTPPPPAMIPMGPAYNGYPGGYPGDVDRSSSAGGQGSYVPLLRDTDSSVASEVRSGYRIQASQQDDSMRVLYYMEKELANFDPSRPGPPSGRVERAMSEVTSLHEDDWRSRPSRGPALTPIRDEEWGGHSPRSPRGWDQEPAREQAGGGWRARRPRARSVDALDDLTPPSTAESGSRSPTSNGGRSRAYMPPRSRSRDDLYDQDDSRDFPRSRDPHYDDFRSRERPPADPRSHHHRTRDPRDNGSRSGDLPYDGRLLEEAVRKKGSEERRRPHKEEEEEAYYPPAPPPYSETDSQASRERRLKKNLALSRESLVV
# UniProt O60291, sequence (O60291 whole entry, looked up): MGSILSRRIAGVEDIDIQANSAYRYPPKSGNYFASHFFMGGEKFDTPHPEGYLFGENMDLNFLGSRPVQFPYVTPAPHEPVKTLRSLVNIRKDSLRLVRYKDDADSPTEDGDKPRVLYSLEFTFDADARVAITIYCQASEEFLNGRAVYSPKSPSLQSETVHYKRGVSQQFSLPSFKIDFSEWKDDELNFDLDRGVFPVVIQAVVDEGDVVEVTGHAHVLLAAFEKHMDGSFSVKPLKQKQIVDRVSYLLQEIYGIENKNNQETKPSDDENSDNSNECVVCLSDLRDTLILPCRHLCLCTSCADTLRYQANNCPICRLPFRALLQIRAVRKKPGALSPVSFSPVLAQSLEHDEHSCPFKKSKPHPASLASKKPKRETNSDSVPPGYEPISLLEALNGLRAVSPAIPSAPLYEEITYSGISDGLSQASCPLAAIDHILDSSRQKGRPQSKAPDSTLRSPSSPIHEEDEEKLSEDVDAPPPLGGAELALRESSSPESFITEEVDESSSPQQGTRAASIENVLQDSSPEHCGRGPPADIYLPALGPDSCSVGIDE
# UniProt P17936, sequence (P17936 whole entry, looked up): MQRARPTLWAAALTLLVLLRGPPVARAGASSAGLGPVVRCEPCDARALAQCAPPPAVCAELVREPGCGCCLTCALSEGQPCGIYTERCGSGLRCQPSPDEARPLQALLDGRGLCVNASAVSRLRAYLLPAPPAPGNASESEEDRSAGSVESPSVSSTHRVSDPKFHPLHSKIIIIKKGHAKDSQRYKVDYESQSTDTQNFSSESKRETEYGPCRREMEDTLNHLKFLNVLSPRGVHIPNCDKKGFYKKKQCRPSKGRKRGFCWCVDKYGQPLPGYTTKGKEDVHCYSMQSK
# UniProt P52333, sequence (P52333 whole entry, looked up): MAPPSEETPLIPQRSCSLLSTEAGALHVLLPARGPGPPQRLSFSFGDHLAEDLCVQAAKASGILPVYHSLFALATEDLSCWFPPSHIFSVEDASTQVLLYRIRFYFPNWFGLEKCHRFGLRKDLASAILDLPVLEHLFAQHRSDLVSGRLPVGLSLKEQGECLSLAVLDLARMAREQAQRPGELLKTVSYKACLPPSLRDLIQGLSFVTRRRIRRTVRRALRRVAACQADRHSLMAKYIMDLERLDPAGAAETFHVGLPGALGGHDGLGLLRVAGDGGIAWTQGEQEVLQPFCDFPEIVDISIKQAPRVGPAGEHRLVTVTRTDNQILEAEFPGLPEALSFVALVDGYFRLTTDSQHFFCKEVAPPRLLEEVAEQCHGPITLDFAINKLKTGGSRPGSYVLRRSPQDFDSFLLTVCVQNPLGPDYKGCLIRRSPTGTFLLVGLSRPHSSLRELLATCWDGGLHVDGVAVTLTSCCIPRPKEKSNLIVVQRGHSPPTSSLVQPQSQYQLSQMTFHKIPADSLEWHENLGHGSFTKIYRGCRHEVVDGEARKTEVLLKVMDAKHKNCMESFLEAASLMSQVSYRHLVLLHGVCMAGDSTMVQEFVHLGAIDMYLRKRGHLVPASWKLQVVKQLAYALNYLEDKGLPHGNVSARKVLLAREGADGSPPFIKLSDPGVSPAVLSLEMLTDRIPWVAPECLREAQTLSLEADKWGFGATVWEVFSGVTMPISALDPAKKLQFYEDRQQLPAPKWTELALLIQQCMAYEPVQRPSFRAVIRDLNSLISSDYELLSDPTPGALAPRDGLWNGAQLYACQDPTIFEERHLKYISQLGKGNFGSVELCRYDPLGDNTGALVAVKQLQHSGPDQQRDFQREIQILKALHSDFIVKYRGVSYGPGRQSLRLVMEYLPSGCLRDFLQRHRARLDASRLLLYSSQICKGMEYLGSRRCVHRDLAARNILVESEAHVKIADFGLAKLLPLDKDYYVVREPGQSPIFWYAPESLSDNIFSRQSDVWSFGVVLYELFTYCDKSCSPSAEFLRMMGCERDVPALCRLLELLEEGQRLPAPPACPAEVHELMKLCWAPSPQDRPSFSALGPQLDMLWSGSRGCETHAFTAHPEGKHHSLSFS
# UniProt P55082, sequence (P55082 whole entry, looked up): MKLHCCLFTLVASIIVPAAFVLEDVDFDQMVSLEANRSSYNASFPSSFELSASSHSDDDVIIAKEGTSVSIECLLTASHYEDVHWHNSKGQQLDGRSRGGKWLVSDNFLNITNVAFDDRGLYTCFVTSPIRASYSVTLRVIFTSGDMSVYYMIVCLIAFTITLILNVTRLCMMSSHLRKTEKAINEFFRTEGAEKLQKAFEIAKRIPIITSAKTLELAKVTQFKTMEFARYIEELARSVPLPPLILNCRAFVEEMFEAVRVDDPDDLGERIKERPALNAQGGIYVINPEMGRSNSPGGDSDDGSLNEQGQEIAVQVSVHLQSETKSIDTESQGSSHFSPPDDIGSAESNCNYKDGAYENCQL
row,Target,log2 fold change
1,MGRN1 isoform 2 (UniProt O60291),0.227 (inactive)
2,IGFBP3 isoform 2 (UniProt P17936),-0.057 (inactive)
3,MAP4K4 isoform 6 (UniProt O95819),-0.025 (inactive)
4,MED25 isoform 3 (UniProt Q71SY5),0.07 (inactive)
5,MFSD11 (UniProt O43934),0.219 (inactive)
6,IKZF1 isoform 2 (UniProt Q13422),-0.016 (inactive)
7,IKZF1 (UniProt R9R4D9),-0.13 (inactive)
8,MAPK11 (UniProt Q15759),0.309 (inactive)
9,MCM10 (UniProt Q7L590),0.125 (inactive)
10,MCOLN3 (UniProt Q8TDD5),0.107 (inactive)
11,JAK3 (UniProt P52333),-0.024 (inactive)
12,LSR isoform 3 (UniProt Q86X29),0.25 (inactive)
13,MAPRE3 isoform 2 (UniProt Q9UPY8),-0.097 (inactive)
14,MFAP3 (UniProt P55082),0.064 (inactive)
15,LMNA isoform 2 (UniProt P02545),0.146 (inactive)
16,MAP4K2 (UniProt Q12851),-0.172 (inactive)
17,LRRCC1 (UniProt Q9C099),0.101 (inactive)
18,MAGEA8 (UniProt P43361),0.099 (inactive)
19,MAPK14 (UniProt Q16539),-0.072 (inactive)
20,ING5 (UniProt Q8WYH8),0.286 (inactive)
21,MFSD12 isoform 3 (UniProt Q6NUT3),-0.099 (inactive)
22,LRFN1 (UniProt Q9P244),0.052 (inactive)
